Compound activity as filed in PubChem BioAssay.
A selection: hits, their analogues and other compounds. The true share with any hit is near 0.7%.
Mtb hypoxia inh – inhibitors of hypoxia-regulated fluorescent reporter in Mycobacterium tuberculosis. M. tuberculosis hypoxia-regulated fluorescent reporter, fluorescence. fluorescence inhibition, % (test concentration not listed). 0.1% of 300,000 active; in the data active = fluorescence inhibition mostly above about 23%, no sharp cut-off; inactive = mostly below about 17%
VHR inh abs – blocks human VHR1 dual specificity phosphatase. P51452. 0.52% of 290,000 active. recombinant VHR phosphatase, pNPP absorbance. inhibition, % at 13.3 µM; in the data active = inhibition above about 50%
Target sequence (P51452 whole entry, looked up): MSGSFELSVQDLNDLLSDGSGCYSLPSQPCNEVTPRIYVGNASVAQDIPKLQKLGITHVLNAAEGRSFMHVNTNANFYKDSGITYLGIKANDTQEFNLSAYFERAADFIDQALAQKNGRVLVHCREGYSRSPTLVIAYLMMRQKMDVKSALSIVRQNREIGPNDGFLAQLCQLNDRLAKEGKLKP
BioA inh – BioA (M. tuberculosis) enzyme inhibition. purified M. tuberculosis BioA enzyme, plate reader. inhibition, % at 9.99 µM. 0.096% of 360,000 active; in the data active = inhibition above about 40%; inconclusive = no clear call, values can overlap the other calls
FadD28 FP inh – M. tuberculosis FadD28 bisubstrate binding inhibition; FadD28 bisubstrate probe binding, fluorescence polarization; inhibition, % at 12.5 µM; 0.22% of 360,000 active; AID 588549; in the data active = inhibition above about 8.5%, passing the limit was not always enough; inconclusive = no clear call, values can overlap the other calls
SARS 3CLpro inh – SARS-CoV 3CLpro protease inhibition; inhibition, % at 6 µM; recombinant SARS-CoV 3CLpro, quenched FRET peptide cleavage; 0.14% of 290,000 active; P0C6X7; in the data active = inhibition above about 12%
Starred values were filed as active, the others as inactive; ? = inconclusive; . = not tested or not shown.

SMILES	Mtb hypoxia inh	VHR inh abs	BioA inh	FadD28 FP inh	SARS 3CLpro inh
COc1cc(C(=O)Nc2cc(S(=O)(=O)N3CCOCC3)ccc2N2CCOCC2)ccc1OC(F)F	23*	.	0	-2	.
O=C(Nc1cccc(Cl)c1)NC1CC2CCC1C2 (centres undefined)	32*	14	3	-1	0
CNC(=S)NN=Cc1c(C)nn(-c2cccc(Cl)c2)c1Cl	8	.	.	.	.
O=C(CCc1nc2ccccc2c(=O)[nH]1)N1CCN(C/C=C/c2ccccc2)CC1	4	7	.	-3	-2
CCC1Oc2ccc(C)cc2N(CC(=O)NCCCN2CCCCC2C)C1=O (centres undefined)	.	58*	-1	-2	-3
CCOC(=O)Cc1csc(NC(=O)CSc2nc(N)c3c(C)c(C)sc3n2)n1	13	50*	-1	0	0
CN(C(=O)C1CCCN(c2ncnc3c2nc2n3CCCCC2)C1)c1cccc(Cl)c1 (centres undefined)	-3	52*	2	-2	-5
Cc1cccc(OCC(=O)NCCNC(=O)c2cnccn2)c1	-3	20	.	1	-2
CC(C)(C)c1ccc(-c2csc(NNC3=NCCCCC3)n2)cc1	6	55*	.	-2	-3
Cc1ccc(C(=O)N/N=C/c2ccoc2)cc1C	.	32	49*	2	-3
CC(C)OCCCn1c(=O)c2ccccc2n2c(CCC(=O)NC3CCN(Cc4ccccc4)CC3)nnc12	5	53*	0	-5	6
Brc1ccsc1C=NNc1ccccc1	-10	.	.	.	.
COc1ccc2c(c1)SC(=CC(=O)c1ccncc1)N2C	11	.	.	.	.
O=C(O)c1ccccc1NC(c1ccccc1)c1ccc(Cl)cc1 (centres undefined)	.	6	.	12*	9
Brc1ccc(-n2cnc(-c3ccccc3)c2)cc1	9	57*	0	-2	-3
O=C(O)CCn1cc(C=NO)c(-c2cccc([N+](=O)[O-])c2)n1	0	.	.	.	.
COCc1nnc(NS(=O)(=O)c2ccc([N+](=O)[O-])cc2)s1	65*	-2	1	-3	3
Nc1nc(CN2CCN(Cc3ccccc3)CC2)nc(N2CCCc3ccccc32)n1	-2	54*	-2	-1	-2
CCc1cc(CNC(=O)c2ccc(OC)c(OC3CCN(C(C)C)CC3)c2)on1	-10	57*	1	-3	-4
CC(=NOC(=O)c1c(-c2ccccc2Cl)noc1C)c1nccs1	4	.	.	.	.
Cc1ccc2nc3c(c(N)c2c1)CCN3C	.	58*	3	-2	-6
COc1ccc(C=NNC(=O)c2ccc(-n3cnnn3)cc2)cc1	8	.	.	.	.
CCCCCc1c(C)nc(N2CCc3ccccc32)[nH]c1=O	-2	53*	.	1	4
Nc1nc(SCC(=O)N2CCCc3ccccc32)n(-c2ccccc2)n1	11	50*	-1	-1	-4
COC(=O)C1=C(c2cccc(OC)c2OC)CC2CCC1N2C (centres undefined)	7	.	.	.	.
SMILES	Mtb hypoxia inh	VHR inh abs	BioA inh	FadD28 FP inh	SARS 3CLpro inh
CC1=NN(c2ccccc2)C(=O)/C1=C/C=C/C=C/N(C)C	63*	12	.	-3	2
COc1cccc(-c2nnc(SCc3nc4ccccc4[nH]3)n2N)c1	0	36	.	-3	2
CN(c1ccc(C(=O)NCCSCc2ccc(Cl)cc2)cc1)S(=O)(=O)c1ccccc1	1	13	.	3	5
CC(C)CCOC(=O)C[N+](C)(C)CCOC1CC2CCC1(C)C2(C)C (centres undefined)	41*	30	.	-1	7
CCCc1n[nH]c2c1C(=NO)CC(c1ccccc1)C2 (centres undefined)	5	.	.	.	.
CC1CCCCCCCCC(=O)OCCN(C(=O)OC(C)(C)C)C(C)CCCCCCCCC(=O)OCCN(C(=O)OC(C)(C)C)C(C)CCCCCCCCC(=O)OCCN(C(=O)OC(C)(C)C)C(C)CCCCCCCCC(=O)OCCN1C(=O)OC(C)(C)C (centres undefined)	11	.	.	.	.
COc1ccc2c(c1)c(=O)oc1c(C)c(OCc3cc(C(=O)O)oc3C)ccc12	-11	116	1	-10	6
COC(=O)c1[nH]c2ccccc2c1CN1CCOCC1	4	56*	-1	-4	-1
CC1CCCC(C)N1Cc1nc(Cc2ccccc2Cl)no1 (centres undefined)	8	.	.	.	.
Cc1nc(N2CCC(C)CC2)c2c(C)c(C(=O)Nc3ccc(C(F)(F)F)cc3)sc2n1	-3	-3	.	-2	-4
Cc1ccc(/C=C/C(=O)N2CCN(Cc3ccccc3)CC2)o1	59*	-7	.	-4	1
CC(=NNC(=O)CNC(=O)c1cccs1)c1ccco1	3	.	.	.	.
O=C(NCCOc1ccc(F)cc1)C1CCC(=O)N(CCc2ccccn2)C1 (centres undefined)	-10	57*	-4	-1	-5
Cc1cc(C)c2c(CC(=O)NN(C)C)coc2c1	0	53*	-4	-4	1
Cc1oc(-c2ccccc2Cl)nc1CS(=O)CC(=O)NCCCN1CC(C)CC(C)C1 (centres undefined)	.	52*	1	-2	-1
Cc1cccc(C2NC(=O)c3c(sc(C)c3C)N2)c1O (centres undefined)	7	11	.	-3	1
Cc1ccc(C(=O)N2C3CN(C)C(=O)[C@@]2(C)C2C(=O)N(Cc4ccccc4)C(=O)C32)cc1 (some centres undefined)	1	.	.	.	.
COc1ccc2c(c1)c(=O)oc1c(C)c(OCc3ccc(C(=O)O)cc3)ccc12	.	52*	-1	-3	-1
CC(=NNC(=O)c1ccc(C)s1)c1cccc(NC(=O)c2ccoc2C)c1	-2	.	.	.	.
COc1ccccc1N1CCN(N=Cc2ccc([N+](=O)[O-])cc2)CC1	5	.	.	.	.
O=C(NC1CCCC1)C(c1ccncc1)N(C(=O)Cc1cccs1)c1ccc(F)cc1 (centres undefined)	-1	14	-2	.	-2
O=c1c(Cc2ccc(Cl)cc2)c(O)ccn1Cc1cccs1	-1	50*	.	-3	3
OCC1OC(OCC2OC(OCC3OC(O[C@]4(CO)OC(CO)C(O)C4O)C(O)C(O)C3O)C(O)C(O)C2O)C(O)C(O)C1O (some centres undefined)	2	.	.	.	.
CC(NC(=O)C(C#N)=Cc1ccc(Cl)c([N+](=O)[O-])c1)c1ccccc1 (centres undefined)	9	.	.	.	.
CCNC(=S)NN=C(C)c1ccc2c(c1)OCCO2	2	.	.	.	.
SMILES	Mtb hypoxia inh	VHR inh abs	BioA inh	FadD28 FP inh	SARS 3CLpro inh
O=C(CCC1CCCN(C(=O)c2ccccc2Cl)C1)N1CCN(c2ccccn2)CC1 (centres undefined)	1	52*	-1	0	-2
Cc1ccc(S(=O)(=O)NN=Cc2ccccc2O)cc1[N+](=O)[O-]	2	.	.	.	.
Cc1cc(NN=Cc2ccccc2O)c2ccccc2n1	72*	.	.	.	.
CCCCn1c(NC(=O)c2ccccc2)c(C#N)c2nc3ccccc3nc21	2	33	0	-2	2
CCC1CCCCN1CCCNC(=O)c1ccc(N2CCCC2=O)cc1 (centres undefined)	3	56*	-1	-1	3
CC1(C)NC(=O)N(CCCOc2ccccc2Br)C1=O	.	51*	-2	-1	4
COC(=O)c1sc(S(=O)(=O)Nc2c(C)nn(C)c2C)c(C(=O)OC)c1C	-8	.	-2	1	.
